Results: the supplement of paper PMC6555819

What was measured:
Assay in all cases: PBM binding z-score (relative to random genomic background probes); higher = stronger binding; sequences stand for … in GC…GCGATTGACAGCGTAGAATGAAGG
[1] = system: PPARg:RXRa DBDmut IVT, anti-RXR (DBD mutation: RXRa K156A/R161A, NR concentration 270 nM, RXRa partner concentration 90 nM)
In short: (§1)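 On custom Agilent 4×180K arrays, double-stranded probes with 34-nt variable regions carried direct-repeat seeds, single-nucleotide variants, half-site ablations or random human genomic background. Ligand-free nuclear receptor dimers were applied for 1 h, and binding was read with antibodies against each partner (one per run). Binding z-scores come from regression-normalized fluorescence, with the random background probes as reference.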

[2] = system: PPARg:RXRa IVT, anti-PPARg (NR concentration 270 nM, RXRa partner concentration 90 nM)
In short: as §1

[3] = system: PPARg DBDmut:RXRa IVT, anti-PPARg (DBD mutation: PPARg1 K132A/R137A, NR concentration 270 nM, RXRa partner concentration 90 nM)
In short: as §1

[4] = system: PPARg DBDmut IVT, anti-PPARg (DBD mutation: PPARg1 K132A/R137A, NR concentration 270 nM)
In short: as §1

[5] = system: PPARg homodimer (NR concentration 180 nM)
In short: as §1

[6] = system: PXR:RXRa (NR concentration 270 nM, RXRa partner concentration 90 nM)
In short: as §1

[7] = system: PXR homodimer (NR concentration 270 nM)
In short: as §1

[8] = system: RARa:RXR (NR concentration 270 nM, RXRa partner concentration 90 nM)
In short: as §1

[9] = system: RARa homodimer (NR concentration 270 nM)
In short: as §1

[10] = system: RARb:RXRa (NR concentration 270 nM, RXRa partner concentration 90 nM)
In short: as §1

| Sequence | PBM binding z-score [1] | PBM binding z-score [2] | PBM binding z-score [3] | PBM binding z-score [4] | PBM binding z-score [5] | PBM binding z-score [6] | PBM binding z-score [7] | PBM binding z-score [8] | PBM binding z-score [9] | PBM binding z-score [10] |
| --- | --- | --- | --- | --- | --- | --- | --- | --- | --- | --- |
| ATTTCTAGGTAAAGATAGTTCAGTGAATGCAAAT | 4.34 | 3.44 | 1.56 | 1.86 | 1.56 | 1.08 | 1.16 | 0.625 | 1.49 | 0.8 |
| AGAATGAGGTTATTAAGATTAGGGAATTGCGGTC | 2.99 | 2.43 | 1.23 | 0.542 | 1.01 | 1.02 | 0.66 | 1.52 | 0.918 | 1.47 |
| ACTTACGGGTCAACGAGGTTATAACACGCGTATA | 3.68 | 4.21 | 3.33 | 2.76 | 4.28 | 5.81 | 4.42 | 5.84 | 2.39 | 4.37 |
| AGAATGAGGTTATACGTAGATCATGGAAGAAAGT | 3.69 | 2.6 | 1.46 | 0.947 | 1.21 | 1.25 | 0.482 | 1.77 | 0.298 | 1.53 |
| TAGACTAGGTCATGGGCCAGTATACCACGCGAAC | 5.98 | 6.8 | 1.6 | 0.962 | 1.38 | 1.04 | 0.462 | 2.1 | 0.407 | 3.49 |
| TTACCAAGGTGACAGGTCGTTGATGCACGCCTTG | 2.31 | 3.79 | 0.46 | 0.0595 | 1.64 | 0.764 | 0.0726 | 1.14 | -0.207 | 2.05 |
| GGAACGAGGGCATTCGAGTTGATAGCCTGGCGAT | 3.64 | 2.1 | -0.256 | -0.793 | -0.188 | 4.04 | 1.57 | 1.58 | -0.598 | 1.82 |
| ATCTCTAGGCAACCAAGTTCAGTGAATGCCGAAC | 0.769 | 0.547 | 0.416 | 0.473 | -0.0686 | 1.68 | 1.43 | 0.461 | -0.516 | 0.951 |
| CCTTACGGGTCAAGGTTATAGAACGGGTGGTACG | 1.6 | 3.22 | -0.135 | -0.211 | 1.83 | 3.27 | 0.223 | 4.16 | 1 | 4.13 |
| CAAACTAGGTCAAGGTCAAAGCCGGTTTGTGCCA | 8.75 | 8.89 | 2.59 | 0.00542 | 2.93 | 4.89 | 1.4 | 4.84 | 0.855 | 5.2 |
| CGAACGAGGGCATAAGTTGATAGCAAATGCCGAT | 2.66 | 1.67 | -0.0137 | -0.0553 | 0.0801 | 0.19 | 0.226 | 0.129 | -0.269 | 1.58 |
| ATATGTAGGTTAGCTGCGGTCATTCAGACTAGGC | 6.89 | 6.05 | 1.21 | 1.12 | 0.698 | 3.39 | 0.151 | 1.21 | 0.221 | 1.88 |
| CCTTCTGGGCCAAAGGTCATTGATTCCAATGCTC | 5.17 | 6.5 | 0.508 | 0.533 | 2.95 | 5.52 | 1.51 | 6.29 | 0.576 | 4.44 |
| TCTATTAGTTGCTTAGGGCAACCGAAACAGCGGA | 2.15 | 0.552 | 0.453 | 1.28 | 0.448 | 0.524 | 0.123 | 0.386 | 0.367 | 0.946 |
| TACCCTAGGTCAGATCGGGCCAGTATACGCTATA | 0.709 | 2.17 | 0.146 | -0.236 | 0.849 | 1.37 | -0.0848 | 1.8 | 0.123 | 3.19 |
| TTACCAAGGTGATGGTCGTTGATCCCTCTGTAGA | 1.08 | 1.23 | -0.135 | 0.288 | 0.359 | -0.171 | -0.42 | 0.272 | 0.249 | 0.312 |
| CCAGACAAGTGAAAGGTAACTCAGTCTGGTACGC | -0.0186 | 0.0117 | -0.187 | -0.255 | 0.888 | 0.0621 | -0.0763 | 0.166 | 0.124 | 0.247 |
| ATCTCTAGTTAAGACTCAGTTCAGTGAAGAACGC | 0.356 | 0.194 | 1.65 | 1.35 | 1.07 | 1.23 | 2.02 | 0.831 | 1.93 | 0.235 |
| CGAACTATGTCATCCAGGACAGTGAATACATTGA | 3.74 | 2.94 | 1.29 | 1.1 | 0.502 | 0.317 | -0.051 | 0.733 | 0.52 | 0.805 |
| ACTAGCAGGCCAAGGGTAACTCAAGATTAGTCCG | 0.865 | 1.67 | -0.794 | -0.439 | 0.663 | -0.287 | -0.127 | 0.0162 | -0.543 | 0.971 |
| TAGCCTAGGTCAGATCTGGCCAGTATACGCTATA | 0.589 | 1.44 | -0.455 | -0.0508 | -0.0754 | 0.447 | -1.1 | 0.766 | -1.06 | 2.98 |
| TCTTGTAGATCAATAGAGGTTAAGCAAGTGCGCT | 1.66 | 1.19 | 0.792 | -0.371 | 0.43 | 3.72 | 0.269 | 1.89 | 0.018 | 0.837 |
| GCAGACAGGTGAATCGCAGGTAACTCAGGGTGGC | 0.726 | 0.657 | -0.695 | -0.904 | -0.727 | -0.313 | -0.959 | 0.0382 | -0.689 | 0.443 |
| TATACAGGGTTAAAGGCCAGAGTACGAATGTCGA | 0.697 | 2.95 | 1.23 | 1.68 | 1.75 | 1.82 | 0.41 | 2.44 | 0.668 | 2.13 |
